From PubChem BioAssay (NCATS)
Several values for one entry are separate records, joined by “and”; a condition that tells them apart may be missing. Equal entries are not always repeated. Records with an inconclusive call do not appear. Activity calls are given as the source filed them. Unless noted, the call rests on the fitted dose curve; in most records, active means well fitted curve in the direction sought with a large enough effect; inconclusive means small, poorly fitted or top-dose-only effect, or another doubt; inactive means no such curve, though single readings can be large; an effect the other way counts as inactive or inconclusive.

Legend:
[1] = Cell Viability - SK-N-SH (AID 435; calls by dose curve;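 further: potency means the concentration at half of the fitted maximal effect; compound exposure lasted 40 h at 37 °C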); settings: SK-N-SH neuroblastoma cell viability qHTS
Method in brief: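 SK-N-SH human neuroblastoma cells (1500/well) were exposed to compounds in complete medium for 40 h at 37 °C, and intracellular ATP was then measured by CellTiter-Glo luminescence. AC50 was taken from Hill fits, normalized to DMSO and 100 uM tamoxifen.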

[2] = Cell Viability - Renal Proximal Tubule (AID 545); settings: renal proximal tubule cells viability; series mostly up to 91.7 µM; further: nearly all actives have a fitted effect of over 40% in size
Method in brief: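 Primary rat renal proximal tubule cells (1000/well) were treated with compounds for 40 hr at 37 °C in complete medium. Intracellular ATP was measured by CellTiter-Glo luminescence, and AC50 values came from Hill-equation fits of concentration-response data.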

[3] = Cellular Toxicity (caspase-3) Jurkat (AID 655); settings: Jurkat caspase-3 activation, luminescence; caspase-3 activation: at 92.2 µM (top of the series), DMSO = 0%, tamoxifen = 100%;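 further: cells exposed to compound for 16 h at 37 °C before reading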
Method in brief: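 Jurkat cells (5000/well) in complete medium were treated with compounds for 16 hr at 37 °C, then Caspase-Glo 3/7 luminescence was read after 20 min at room temperature. Data normalized to DMSO (basal) and 100 uM tamoxifen (100%); AC50 from Hill fit.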

[4] = Cellular Toxicity (caspase-3) SHSY5Y (AID 657); settings: SH-SY5Y caspase-3 activation, DMSO zero, 10 µM staurosporine = 100%; series mostly up to 91.7 µM
Method in brief: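 SH-SY5Y human neuroblastoma cells (1500/well) were treated with compounds for 16 h at 37 °C, then Caspase-Glo 3/7 luminescence was read after 1 h at room temperature. Data normalized to DMSO and 10 uM staurosporine; AC50 from Hill fits.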

[5] = Cellular Toxicity (caspase-3) BJ (AID 658); settings: BJ fibroblasts, luminescence, normalized: DMSO 0%, staurosporine 100%; series mostly up to 91.7 µM
Method in brief: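 Caspase-Glo 3/7 luminescence, read 1 hr after reagent at room temperature, in normal BJ fibroblasts exposed 16 hours at 37 °C. AC50 values from Hill-equation concentration-response, scaled between DMSO basal and 10 uM staurosporine as 100%.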

[6] = Cellular Toxicity (caspase-3) N2a (AID 665); settings: N2a cells, luminescence, normalized: DMSO 0%, 10 µM staurosporine 100%; series mostly up to 92.2 µM;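 further: compound exposure lasted 16 h at 37 °C before readout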
Method in brief: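 Caspase-3/7 activation measured as luminescence from Caspase-Glo reagent (1 h, room temperature) after 16 h compound exposure of mouse N2a cells. AC50 values from Hill-equation concentration-response, scaled between DMSO and 10 uM staurosporine.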

[7] = Cellular Toxicity (caspase-3) Renal Proximal Tubule (AID 667); settings: renal proximal tubule cells; series mostly up to 91.7 µM;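 further: cells exposed to compound for 16 hours at 37 °C before detection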
Method in brief: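 Primary rat proximal tubule cells, 1000/well, 5 h plating at 37 °C, then compound 16 h at 37 °C. Caspase-Glo 3/7 reagent, 1 h RT, luminescence. Normalized to DMSO (basal) and 10 uM staurosporine (100%); Hill-fit AC50.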

[8] = biological target: Cytochrome P450 3A4 (Homo sapiens) (UniProt P08684); assay: qHTS Assay for Inhibitors and Substrates of Cytochrome P450 3A4 (AID 884); settings: recombinant CYP3A4, Luciferin-PPXE luminescence; series mostly up to 57.1 µM; further: on the % scale 0 is the no-effect control and ±100 the full control effect; nearly all actives have a fitted effect of over 50% in size
Method in brief: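 Luminescent readout of luciferin produced by CYP3A4 (20 nM) dealkylation of Luciferin-PPXE, 25 uM (its KM). NADPH-driven reaction ran 60 min at RT after 10 min compound preincubation; data scaled to 57 uM ketoconazole as 100% inhibition.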

[9] = MultiTox-Fluor Cytotoxicity Assay - LYMP1-001 - Dead Cells (AID 946); settings: LYMP1-001 lymphoblastoid cells, dead-cell protease fluorescence; series mostly up to 92.2 µM;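 further: 0% = DMSO and 100% = tetraoctylammonium bromide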
Method in brief: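 AC50 from Hill fit of concentration-response; data normalized to DMSO (basal) and 15 uM tetraoctylammonium bromide (100%). LYMP1-001 lymphoblastoid cells, 2500/well, 16 hr compound at 37 C; dead-cell protease fluorescence, Ex/Em 485/520.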

[10] = Cell Viability - LYMP1-002 - Assay at 16 hr (AID 948); settings: LYMP1-002 lymphoblastoid cell viability; series mostly up to 92.2 µM;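 further: 0% = DMSO alone and full effect = 92 µM tetraoctylammonium bromide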
Method in brief: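 Human lymphoblastoid cells (LYMP1-002), 2500/well, were preincubated 5 hr at 37 C, then exposed to compounds for 16 hr at 37 C in complete medium. Cellular ATP was read by CellTiter-Glo luminescence after 30 min at room temperature; AC50 from Hill fits.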

[11] = MultiTox-Fluor Cytotoxicity Assay - LYMP1-003 - Dead Cells (AID 961); settings: LYMP1-003 lymphoblastoid cells, dead-cell protease fluorescence; series mostly up to 92.2 µM;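 further: 0% = DMSO and 100% = tetraoctylammonium bromide; nearly all actives have a fitted effect of over 70% in size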
Method in brief: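 Human lymphoblastoid LYMP1-003 cells (2500/well) were treated with compounds for 16 hr at 37 C in complete medium. Dead-cell protease release was read by bis-AAF-R110 fluorescence (Ex/Em 485/520). AC50 came from Hill fits, normalized to DMSO and 15 uM tetraoctylammonium bromide.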

[12] = Cell Viability - LYMP1-003 - Assay at 24 hr (AID 963); settings: LYMP1-003 lymphoblastoid cell viability; series mostly up to 92.2 µM;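 further: plate controls were DMSO only for no effect and tetraoctylammonium bromide positive control for full effect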
Method in brief: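 Concentration-response qHTS: ATP loss measured by CellTiter-Glo luminescence after 24 h compound exposure at 37 C. Cells were LYMP1-003 human lymphoblastoid, 2500 per well. AC50 derived via standard Hill equation modeling.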

[13] = Cell Viability - LYMP2-003 (AID 965); settings: LYMP2-003 lymphoblastoid cell viability; series mostly up to 92.2 µM;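 further: cells exposed to compounds for 24 h before reading; 0% = DMSO only and full effect = 92 µM tetraoctylammonium bromide; nearly all actives have a fitted effect of over 50% in size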
Method in brief: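 Human lymphoblastoid cells (2500/well) were pre-incubated 5 hr at 37 C, then exposed to compounds over a concentration range for 24 hr at 37 C. Intracellular ATP was read by CellTiter-Glo luminescence; AC50 came from Hill-equation fits.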

[14] = Cell Viability - LYMP2-015 (AID 971); settings: LYMP2-015 lymphoblastoid cell viability; series mostly up to 92.2 µM;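 further: 0% = DMSO only and full effect = 92 µM tetraoctylammonium bromide; nearly all actives have a fitted effect of over 55% in size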
Method in brief: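 Cytotoxicity readout: decrease in intracellular ATP (CellTiter-Glo luminescence) in 2500 LYMP2-015 lymphoblastoid cells/well after 24 h compound exposure at 37 C. Concentration-response data fitted with the standard Hill equation to give AC50.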

[15] = Cell Viability - LYMP1-002 - Assay at 24 hr (AID 993); settings: LYMP1-002 lymphoblastoid cells viability; series mostly up to 92.2 µM; further: on the % scale 0 is the no-effect control and ±100 the full control effect
Method in brief: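 qHTS cytotoxicity at 24 h: CellTiter-Glo ATP luminescence in lymphoblastoid line LYMP1-002 incubated with compound at 37 °C. Concentration-response modeled with the Hill equation for AC50; tetraoctylammonium bromide served as positive control.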

[16] = Cell Viability - LYMP1-002 - Assay at 40 hr (AID 994); settings: LYMP1-002 lymphoblastoid cell viability; series mostly up to 92.2 µM;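 further: 0% = DMSO only and full inhibition = 92 µM tetraoctylammonium bromide; nearly all actives have a fitted effect of over 60% in size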
Method in brief: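 Cytotoxicity was read as loss of cellular ATP (CellTiter-Glo luminescence) after 40 hr compound exposure at 37 C of 2500 LYMP1-002 lymphoblastoid cells per well. Concentration-response data were fitted with the standard Hill equation to give AC50.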

[17] = biological target: Peroxisome proliferator-activated receptor alpha (Homo sapiens) (UniProt Q07869); assay: qHTS assay for small molecule agonists of the peroxisome proliferator-activated receptor alpha (PPARalpha) signaling pathway (AID 651778); settings: PathHunter PPARalpha complementation, chemiluminescence, 6 h; active compounds read high; further: % of control where 0% means no effect
Method in brief: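 Chemiluminescence from complemented enzyme reported PPARalpha activation in cells after 6 hr of compound treatment at 37 C. The detection reagent was incubated for 60 min at room temperature, and compounds were scored as agonists.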

[18] = qHTS assay for cell viability of HEK293 cells (AID 743288); settings: ATP luminescence (CellTiter-Glo), 18 h, active compounds read low; further: on the % scale 0 is the no-effect control and ±100 the full control effect; nearly all actives have a fitted effect of over 50% in size
Method in brief: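 After 18 h compound exposure at 37 C, parental HEK293 cells (2,000/well) are lysed with CellTiter-Glo and luminescence is read following 30 min at room temperature.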

[19] = qHTS assay for cell viability of the p53RE-bla HCT-116 cell line (AID 743292); settings: p53RE-bla HCT-116 viability, ATP luminescence, 16 h; series mostly up to 95 µM; further: on the % scale 0 is the no-effect control and ±100 the full control effect; nearly all actives have a fitted effect of over 55% in size
Method in brief: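 Intracellular ATP of p53RE-bla HCT-116 cells measured by luciferase luminescence following 16 h compound incubation at 37 C; DMSO-only wells served as vehicle controls.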

[20] = biological target: Nuclear receptor subfamily 1 group I member 2 (Rattus norvegicus) (UniProt Q9R1A7); assay: qHTS assay for small molecule activators of the rat pregnane X receptor (rPXR) signaling pathway (AID 651751; call rule not given here; further: 0% is about no effect); settings: rPXR reporter cells, luciferase (One-Glo), 24 h
Nuclear receptor subfamily 1 group I member 2 (Rattus norvegicus), sequence (Q9R1A7 whole entry, looked up): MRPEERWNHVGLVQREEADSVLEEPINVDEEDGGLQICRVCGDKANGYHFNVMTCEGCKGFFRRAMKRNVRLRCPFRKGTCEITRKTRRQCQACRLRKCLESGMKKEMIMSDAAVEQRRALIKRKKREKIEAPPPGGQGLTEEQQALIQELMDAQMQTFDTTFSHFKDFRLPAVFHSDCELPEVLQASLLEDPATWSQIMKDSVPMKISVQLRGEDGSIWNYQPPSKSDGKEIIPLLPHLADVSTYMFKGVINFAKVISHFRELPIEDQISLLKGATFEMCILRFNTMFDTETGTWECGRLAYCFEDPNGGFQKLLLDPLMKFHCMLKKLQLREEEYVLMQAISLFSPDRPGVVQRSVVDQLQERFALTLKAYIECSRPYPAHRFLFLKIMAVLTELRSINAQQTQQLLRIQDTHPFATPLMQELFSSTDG

Peroxisome proliferator-activated receptor alpha (Homo sapiens), sequence (Q07869 whole entry, looked up): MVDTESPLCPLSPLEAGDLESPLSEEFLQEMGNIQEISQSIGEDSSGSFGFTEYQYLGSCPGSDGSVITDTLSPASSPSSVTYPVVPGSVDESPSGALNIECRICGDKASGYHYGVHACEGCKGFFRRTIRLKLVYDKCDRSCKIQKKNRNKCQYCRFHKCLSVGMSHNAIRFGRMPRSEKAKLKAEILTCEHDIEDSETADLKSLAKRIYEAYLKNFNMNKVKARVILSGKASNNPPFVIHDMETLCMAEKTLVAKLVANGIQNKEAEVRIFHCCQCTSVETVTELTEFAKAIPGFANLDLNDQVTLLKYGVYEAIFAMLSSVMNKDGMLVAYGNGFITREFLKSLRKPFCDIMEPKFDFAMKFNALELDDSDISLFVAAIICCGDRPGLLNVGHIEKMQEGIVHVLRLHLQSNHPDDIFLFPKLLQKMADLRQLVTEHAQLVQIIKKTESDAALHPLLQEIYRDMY
Cytochrome P450 3A4 (Homo sapiens), sequence (P08684 whole entry, looked up): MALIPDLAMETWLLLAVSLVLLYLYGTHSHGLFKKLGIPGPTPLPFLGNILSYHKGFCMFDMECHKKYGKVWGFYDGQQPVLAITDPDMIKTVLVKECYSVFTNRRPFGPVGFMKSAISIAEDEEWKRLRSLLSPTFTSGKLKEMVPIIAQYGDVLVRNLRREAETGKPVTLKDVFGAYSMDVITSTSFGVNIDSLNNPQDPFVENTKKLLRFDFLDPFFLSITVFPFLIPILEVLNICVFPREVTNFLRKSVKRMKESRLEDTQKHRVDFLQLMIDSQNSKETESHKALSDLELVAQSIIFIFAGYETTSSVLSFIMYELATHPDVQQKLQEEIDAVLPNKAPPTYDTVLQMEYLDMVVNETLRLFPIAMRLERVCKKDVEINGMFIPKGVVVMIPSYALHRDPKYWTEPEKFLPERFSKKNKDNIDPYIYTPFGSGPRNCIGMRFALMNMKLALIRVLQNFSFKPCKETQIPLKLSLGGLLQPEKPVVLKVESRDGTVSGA

CC(C)(Cl)[N+](=O)[O-]
inactive: Potency [1] > 92 µM | outcome [2] | caspase-3 activation [3] 0.332% | outcome [4] | outcome [5] | outcome [6] | outcome [7] | Potency [8] | outcome [9] | outcome [10] | Potency [11] | outcome [12] | Potency [13] | Potency [14] | Potency [15] | Potency [16] | max response [17] -3.23% | max response [18] 8.03% | Potency [19] | max response [20] 2.49%

O=C(Cc1ccccc1)OCc1ccccc1
inactive: Potency [1] > 92 µM | outcome [2] | caspase-3 activation [3] 3.55% | outcome [4] | outcome [5] | outcome [6] | outcome [7] | Potency [8] | outcome [9] | outcome [10] | Potency [11] | outcome [12] | Potency [13] | Potency [14] | Potency [15] | Potency [16] | max response [17] 0.258% | max response [18] -0.778% | Potency [19] | max response [20] -0.53%

C1CC2OC2CC1C1CO1 (stereo not given)
inactive: Potency [1] > 92 µM | outcome [2] | caspase-3 activation [3] -1.28% | outcome [4] | outcome [5] | outcome [6] | outcome [7] | Potency [8] | outcome [9] | outcome [10] | Potency [11] | outcome [12] | Potency [13] | Potency [14] | Potency [15] | Potency [16] | max response [17] -1.95% and -1.6% | max response [18] -9.23% and -6.84% | Potency [19] | max response [20] -1.19% and -4.43%

CC(C)(OOC(C)(C)c1ccccc1)c1ccccc1
inactive: Potency [1] > 92 µM | outcome [2] | caspase-3 activation [3] -0.0747% | outcome [4] | outcome [5] | outcome [6] | outcome [7] | Potency [8] | outcome [9] | outcome [10] | Potency [11] | outcome [12] | Potency [13] | Potency [14] | Potency [15] | Potency [16] | max response [17] -0.439% and 3.52% | max response [18] -10.5% and -9.14% | Potency [19] | max response [20] -3.9% and 4.2%
